The values below come from PubChem BioAssay (NCATS).

Records with an inconclusive call do not appear. A call without a number means that no potency is given here. Calls of active or inactive are those of the source. Calls come from the whole dose curve; as a rule, active = well fitted curve in the direction sought with a large enough effect; inconclusive = small, poorly fitted or top-dose-only effect, or another doubt; inactive = no such curve, though single readings can be large; an effect the other way counts as inactive or inconclusive.

Test [1] addresses Aldehyde dehydrogenase, mitochondrial (Homo sapiens) (UniProt P05091). The test is described as follows: qHTS for Inhibitors of the Aldehyde Dehydrogenase Family (ALDH2) Primary screen (AID 2061308). Note: nearly all actives have a fitted effect of over 55% in size.
Test [2] has as its target Retinaldehyde dehydrogenase 3 (Homo sapiens) (UniProt P47895). The test is described as follows: qHTS for Inhibitors of the Aldehyde Dehydrogenase Family (ALDH1A3) Primary screen (AID 2061315).

Take `O=C(Nc1cccc2c1cnn2-c1ccc(F)cc1)c1ccccn1`: the Potency entry in test [1] and in test [2] was “inactive” in each case.
Regarding `Cc1cc(C)n2ncc(C(=O)Nc3ccc(C#N)cc3)c2n1`, the Potency result in test [1] and in test [2] was “inactive” throughout.
Turning to `Cc1ccc(OCCn2c(CCNC(=O)C3CCCCC3)nc3ccccc32)cc1`, the Potency result in test [1] and in test [2] was “inactive” in each case.
Take `O=C(O)c1ccc(O)c2ncc(N3CCCCC3)cc12`: the Potency entry in test [1] and in test [2] was “inactive” in each case.
As for `Nc1ncnc2c1nc(N)n2[C@@H]1O[C@H](CO)[C@@H](O)[C@H]1O`, the Potency result in test [1] and in test [2] was “inactive” each time.
Consider `Cc1ccccc1C(C(=O)NC1CCCCC1)N(C(=O)Cn1cnc2ccccc21)c1cccc(F)c1` (stereo unspecified), for which the Potency entry in test [1] and in test [2] was “inactive” in each case.
On to `CCC(C)N(C)C(=O)Cn1nc(-c2ccc(C)cc2)ccc1=O` (stereo unspecified), for which the Potency entry in test [1] and in test [2] was “inactive” in each case.
On to `O=C(Nc1nnc(-c2ccco2)o1)c1ccc(Cl)cc1`, for which the Potency result in test [1] and in test [2] was “inactive” each time.
As for `O=C(Nc1nnc(-c2ccco2)o1)c1ccc(C(F)(F)F)cc1`, the Potency entry in test [1] and in test [2] was “inactive” each time.
Consider `CS(=O)(=O)c1ccc(C(=O)OCC(=O)N2CCN(CCC3CCCCC3)CC2)cc1[N+](=O)[O-]`, for which the Potency result in test [1] and in test [2] was “inactive” throughout.
For `CC(=O)Nc1sc2c(c1-c1cccnc1)CCNC2`, the Potency entry in test [1] and in test [2] was “inactive” throughout.
Take `O=C(Nc1ccc(S(=O)(=O)Nc2nccs2)cc1)c1cccnc1`: the Potency result in test [1] and in test [2] was “inactive” each time.
Regarding `Cc1ccc(C(=O)Nc2nnc(-c3ccco3)o2)cc1`, the Potency entry in test [1] and in test [2] was “inactive” each time.
With `C=C1C(=O)OC2CC(C)C(CCC(C)O)=CCC12` (stereo unspecified), the Potency result in test [1] and in test [2] was “inactive” each time.
For `Cc1nc(CNc2ncnc3ccc(-c4sc(C)nc4C)cc23)cs1`, the Potency entry in test [1] and in test [2] was “inactive” in each case.
Take `Cc1cc2c(s1)c1cnn(Cc3ccc(C(C)(C)C)cc3)c(=O)c1n2C`: the Potency result in test [1] and in test [2] was “inactive” each time.
As to `O=[S+]([O-])(c1ccc2c(c1)OCCO2)N1CCN([S+](=O)([O-])c2c(F)cc(F)cc2Br)CC1`, the Potency result in test [1] and in test [2] was “inactive” each time.
For `O=[S+]([O-])(c1ccc2c(c1)OCCO2)N1CCN([S+](=O)([O-])c2ccccc2Br)CC1`, the Potency entry in test [1] and in test [2] was “inactive” throughout.
Consider `O=C1CC(c2ccccc2)CC2=C1C1(CCCCC1)N=C(Nc1nc3ccccc3o1)N2` (stereo unspecified), for which the Potency entry in test [1] and in test [2] was “inactive” in each case.
Consider `CNc1nc(C#N)c(-c2cccc3ccccc23)o1`, for which the Potency result in test [1] and in test [2] was “inactive” each time.
As to `CC(C)c1ccccc1-c1ncc(F)c(NCC2CCN(c3cnccn3)C2)n1` (stereo unspecified), the Potency result in test [1] and in test [2] was “inactive” in each case.
Regarding `CC(C)C[C@H](C(=O)O)c1cc(-c2ccc(C(F)(F)F)cc2)cc(-c2ccc(C(F)(F)F)cc2)c1`, the Potency entry in test [1] and in test [2] was “inactive” in each case.
For `N#Cc1nc(-c2cccc3ccccc23)oc1NC1COC1`, the Potency result in test [1] and in test [2] was “inactive” in each case.
With `Cc1ccc(OCCn2c(CCNC(=O)C3CCOCC3)nc3ccccc32)cc1`, the Potency result in test [1] and in test [2] was “inactive” in each case.
Take `Cn1cc(C[C@H](C(=O)O)N2C(=O)c3ccc(C(=O)O)cc3C2=O)c2ccccc21`: the Potency result in test [1] and in test [2] was “inactive” throughout.
As to `Cc1ccc(NS(=O)(=O)c2cc3c(cc2N[C@H](C)CO)NC(=O)CC3)cc1C`, the Potency entry in test [1] and in test [2] was “inactive” throughout.
`Cc1sc(NC(=O)Cc2ccc3c(c2)OCO3)nc1-c1ccc2c(c1)CCN2C(=O)c1ccccc1Cl`: the Potency result in test [1] and in test [2] was “inactive” in each case.
For `O=S(=O)(c1ccc2c(c1)OCCCO2)N1CCN(S(=O)(=O)c2c(F)cccc2F)CC1`, the Potency entry in test [1] and in test [2] was “inactive” throughout.
`N#Cc1ccc(S(=O)(=O)N2CCN(S(=O)(=O)c3ccc4c(c3)OCCO4)CC2)cc1`: the Potency result in test [1] and in test [2] was “inactive” in each case.
As for `CS(=O)(=O)c1ccc(C(=O)OCC(=O)N2CCC(c3ccccc3)CC2)cc1[N+](=O)[O-]`, the Potency entry in test [1] and in test [2] was “inactive” throughout.
In the case of `Nc1ccc(S(=O)(=O)Nc2cccc3cccnc23)cc1`, the Potency entry in test [1] and in test [2] was “inactive” each time.
As to `O=C(Nc1nc(-c2ccccc2)cs1)c1ccccc1S(=O)(=O)Nc1nccs1`, the Potency entry in test [1] and in test [2] was “inactive” throughout.
As for `Cc1c(P(=S)(c2ccccc2)c2ccccc2)[n+]2ccccc2n1CCCc1ccccc1`, the Potency result in test [1] and in test [2] was “inactive” in each case.
With `Cc1cc(C)n2ncc(C(=O)NC3CCC(C(C)(C)C)CC3)c2n1` (stereo unspecified), the Potency result in test [1] and in test [2] was “inactive” in each case.
As to `CCC(=O)NC(c1ccc2c(c1)OCO2)c1cc(Cl)c2cccnc2c1O` (stereo unspecified), the Potency entry in test [1] and in test [2] was “inactive” in each case.
`CC(C)c1cccc(C(C)C)c1NC(=O)Nc1ccc(Sc2ccc([N+](=O)[O-])cc2)cc1`: the Potency result in test [1] and in test [2] was “inactive” each time.
`COc1ccc([S+](=O)([O-])N2CCN([S+](=O)([O-])c3ccc4c(c3)OCCO4)CC2)c(OC)c1`: the Potency entry in test [1] and in test [2] was “inactive” each time.
Turning to `OC(c1ccccc1)(c1ccccc1)c1cnc2ccccn12`, the Potency entry in test [1] and in test [2] was “inactive” throughout.
For the compound `C=C(CCC1=C(C)[C@H]2[C@H](CC3[C@@H]4CC=C5C[C@@H](O)C[C@@H](O)[C@]5(C)C4[C@H](O)C[C@@]32C)O1)CO[C@@H]1O[C@H](CO)[C@@H](O)[C@H](O)[C@H]1O` (stereo partly specified), the Potency entry in test [1] and in test [2] was “inactive” each time.
For `Cc1cc2c(s1)c1cnn(Cc3cc(F)cc(F)c3)c(=O)c1n2C`, the Potency result in test [1] and in test [2] was “inactive” throughout.
For `O=S(=O)(Nc1nccs1)c1ccc(NCc2ccccc2)cc1`, the Potency result in test [1] and in test [2] was “inactive” in each case.
In the case of `COc1ccc(-c2ccc(NC(=O)c3cccs3)cn2)cc1`, the Potency result in test [1] and in test [2] was “inactive” in each case.
Consider `CCCCN(C)C(=O)Cn1nc(-c2ccc(OC)cc2)ccc1=O`, for which the Potency result in test [1] and in test [2] was “inactive” in each case.
